# Experiments:
# Assay in all cases: DAPPL (digital affinity profiling via proximity ligation, sequencing); 10 mM Tris-HCl pH 7.5, 50 mM NaCl, 1 mM DTT, 4% glycerol, room temperature, 30 min; GST-TFs on glutathione beads, 16-mer random dsDNA library, 0.1% formaldehyde crosslink after washing; high values mean tight binding
# [1] = biological target: T1, FEV (Homo sapiens, UniProt Q99581 1-238); details: protein: recombinant; tags: N-terminal GST; dsDNA, one strand shown
# T1 sequence: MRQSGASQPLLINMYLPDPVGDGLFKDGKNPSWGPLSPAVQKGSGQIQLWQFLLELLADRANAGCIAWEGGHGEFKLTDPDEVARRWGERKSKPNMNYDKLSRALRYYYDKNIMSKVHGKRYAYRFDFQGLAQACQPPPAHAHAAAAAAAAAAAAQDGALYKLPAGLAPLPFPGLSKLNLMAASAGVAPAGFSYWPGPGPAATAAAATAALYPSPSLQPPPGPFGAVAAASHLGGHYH
# How it was run: (§1)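 Human transcription factors were made in yeast as GST fusions, captured on glutathione beads and barcoded with DNA. With a tag-only sample included, the pool was incubated with 200 nmole of a random double-stranded 16-mer DNA library in Tris/NaCl/DTT/glycerol buffer at room temperature for 30 min, then crosslinked with 0.1% formaldehyde after washing, ligated by proximity, amplified and sequenced. For binding signal, each hexamer's read frequency for a factor is divided by its frequency for the tag-only sample.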
# [2] = biological target: ETV5 (Homo sapiens, UniProt P41161 1-510); details: protein: recombinant; tags: N-terminal GST; dsDNA, one strand shown
# Chain of ETV5 (P41161 whole entry): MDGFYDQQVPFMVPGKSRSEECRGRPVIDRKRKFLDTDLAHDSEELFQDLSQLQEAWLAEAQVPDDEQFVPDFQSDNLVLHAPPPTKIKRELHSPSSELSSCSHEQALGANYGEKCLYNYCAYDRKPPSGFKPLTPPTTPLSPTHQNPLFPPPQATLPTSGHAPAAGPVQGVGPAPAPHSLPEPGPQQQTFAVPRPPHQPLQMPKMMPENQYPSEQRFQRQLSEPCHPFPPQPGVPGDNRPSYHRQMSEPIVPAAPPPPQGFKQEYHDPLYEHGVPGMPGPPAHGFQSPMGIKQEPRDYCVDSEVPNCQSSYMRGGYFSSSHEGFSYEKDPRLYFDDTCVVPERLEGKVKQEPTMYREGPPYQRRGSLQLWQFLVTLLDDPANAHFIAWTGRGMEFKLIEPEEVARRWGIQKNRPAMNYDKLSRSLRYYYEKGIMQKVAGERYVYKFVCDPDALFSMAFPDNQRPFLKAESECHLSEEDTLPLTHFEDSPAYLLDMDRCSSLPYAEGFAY
# How it was run: as §1
# [3] = biological target: HSF1 (Homo sapiens, UniProt Q00613 1-529); details: protein: recombinant; tags: N-terminal GST; chain copies: 3; dsDNA, one strand shown
# Chain of HSF1 (Q00613 whole entry): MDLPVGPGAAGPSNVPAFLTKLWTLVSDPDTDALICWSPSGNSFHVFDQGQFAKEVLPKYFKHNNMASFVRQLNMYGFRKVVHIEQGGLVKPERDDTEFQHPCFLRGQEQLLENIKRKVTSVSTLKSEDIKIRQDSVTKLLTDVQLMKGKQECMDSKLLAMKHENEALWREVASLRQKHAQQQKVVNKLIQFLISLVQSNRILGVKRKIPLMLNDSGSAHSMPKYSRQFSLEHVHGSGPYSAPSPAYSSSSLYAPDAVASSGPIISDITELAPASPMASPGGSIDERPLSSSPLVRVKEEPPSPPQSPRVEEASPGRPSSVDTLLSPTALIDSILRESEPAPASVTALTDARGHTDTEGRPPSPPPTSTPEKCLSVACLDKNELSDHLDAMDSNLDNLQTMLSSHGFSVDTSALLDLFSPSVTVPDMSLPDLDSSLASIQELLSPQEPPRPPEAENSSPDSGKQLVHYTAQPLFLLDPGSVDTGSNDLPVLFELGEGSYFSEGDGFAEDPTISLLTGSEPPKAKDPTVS
# How it was run: as §1
# [4] = biological target: T2, SPIC (Homo sapiens, UniProt Q8N5J4 1-248); details: protein: recombinant; tags: N-terminal GST; dsDNA, one strand shown
# T2 sequence: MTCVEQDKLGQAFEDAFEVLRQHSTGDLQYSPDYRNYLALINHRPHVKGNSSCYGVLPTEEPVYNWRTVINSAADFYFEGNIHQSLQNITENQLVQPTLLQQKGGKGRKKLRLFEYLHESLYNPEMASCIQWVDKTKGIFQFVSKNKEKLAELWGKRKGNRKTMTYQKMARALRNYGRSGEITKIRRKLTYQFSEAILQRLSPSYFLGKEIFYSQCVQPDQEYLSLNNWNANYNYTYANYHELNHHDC
# How it was run: as §1
# [5] = biological target: ELF4 (Homo sapiens, UniProt Q99607 1-663); details: protein: recombinant; tags: N-terminal GST; dsDNA, one strand shown
# Chain of ELF4 (Q99607 whole entry): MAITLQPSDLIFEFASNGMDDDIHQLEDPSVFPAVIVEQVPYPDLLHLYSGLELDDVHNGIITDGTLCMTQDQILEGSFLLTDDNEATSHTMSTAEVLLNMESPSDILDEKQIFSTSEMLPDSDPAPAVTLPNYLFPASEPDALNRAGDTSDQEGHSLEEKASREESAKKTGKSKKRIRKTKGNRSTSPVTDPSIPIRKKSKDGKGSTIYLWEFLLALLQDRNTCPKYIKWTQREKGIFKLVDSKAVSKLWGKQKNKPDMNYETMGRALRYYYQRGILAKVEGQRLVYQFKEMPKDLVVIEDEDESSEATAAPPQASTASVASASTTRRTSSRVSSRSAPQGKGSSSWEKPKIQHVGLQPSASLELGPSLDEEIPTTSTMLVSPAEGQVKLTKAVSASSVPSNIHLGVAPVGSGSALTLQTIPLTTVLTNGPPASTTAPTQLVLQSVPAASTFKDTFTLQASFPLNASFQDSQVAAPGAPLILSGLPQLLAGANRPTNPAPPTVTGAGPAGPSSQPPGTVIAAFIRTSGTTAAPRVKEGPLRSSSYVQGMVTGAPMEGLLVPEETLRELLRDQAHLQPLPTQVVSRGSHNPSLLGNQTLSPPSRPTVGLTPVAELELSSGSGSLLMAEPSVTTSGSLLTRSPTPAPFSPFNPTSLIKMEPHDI
# How it was run: as §1
# [6] = biological target: T3, ELK4 (Homo sapiens, UniProt P28324-2 1-405); details: protein: recombinant; tags: N-terminal GST; dsDNA, one strand shown
# T3 sequence: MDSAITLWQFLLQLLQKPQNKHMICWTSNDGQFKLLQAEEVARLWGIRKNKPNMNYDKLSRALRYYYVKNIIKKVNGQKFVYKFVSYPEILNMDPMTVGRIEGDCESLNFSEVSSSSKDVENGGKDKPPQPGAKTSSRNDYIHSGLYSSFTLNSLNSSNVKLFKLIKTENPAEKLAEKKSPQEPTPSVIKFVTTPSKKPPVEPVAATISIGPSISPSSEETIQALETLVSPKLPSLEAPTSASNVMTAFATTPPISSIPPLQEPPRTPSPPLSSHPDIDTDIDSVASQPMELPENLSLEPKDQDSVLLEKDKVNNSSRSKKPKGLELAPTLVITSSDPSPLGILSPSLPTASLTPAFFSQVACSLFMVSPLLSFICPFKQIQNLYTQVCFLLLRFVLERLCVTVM
# How it was run: as §1
# [7] = biological target: T4, ETV2 (Homo sapiens, UniProt O00321 1-342); details: protein: recombinant; tags: N-terminal GST; dsDNA, one strand shown
# T4 sequence: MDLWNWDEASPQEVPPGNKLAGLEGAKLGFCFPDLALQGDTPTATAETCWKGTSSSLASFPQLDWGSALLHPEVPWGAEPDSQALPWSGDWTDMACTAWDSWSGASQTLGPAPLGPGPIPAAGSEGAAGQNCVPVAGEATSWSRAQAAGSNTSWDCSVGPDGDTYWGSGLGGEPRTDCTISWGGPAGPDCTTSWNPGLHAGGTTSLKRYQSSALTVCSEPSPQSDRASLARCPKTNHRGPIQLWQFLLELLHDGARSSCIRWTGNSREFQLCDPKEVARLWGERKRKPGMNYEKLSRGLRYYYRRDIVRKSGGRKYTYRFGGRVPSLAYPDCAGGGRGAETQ
# How it was run: as §1
# [8] = biological target: T5, ELF3 (Homo sapiens, UniProt P78545 1-371); details: protein: recombinant; tags: N-terminal GST; dsDNA, one strand shown
# T5 sequence: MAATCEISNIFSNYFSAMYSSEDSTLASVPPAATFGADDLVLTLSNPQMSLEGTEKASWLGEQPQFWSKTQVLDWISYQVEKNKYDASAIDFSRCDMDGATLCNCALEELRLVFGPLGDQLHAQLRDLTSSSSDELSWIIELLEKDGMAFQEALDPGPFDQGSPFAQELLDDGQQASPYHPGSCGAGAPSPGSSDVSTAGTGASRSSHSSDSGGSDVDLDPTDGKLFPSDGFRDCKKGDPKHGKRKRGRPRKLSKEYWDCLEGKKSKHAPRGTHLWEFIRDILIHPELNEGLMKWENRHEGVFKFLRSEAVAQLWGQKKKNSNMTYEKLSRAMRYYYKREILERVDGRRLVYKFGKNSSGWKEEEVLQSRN
# How it was run: as §1
# [9] = biological target: CRX (Homo sapiens, UniProt O43186 1-299); details: protein: recombinant; tags: N-terminal GST; dsDNA, one strand shown
# Chain of CRX (O43186 whole entry): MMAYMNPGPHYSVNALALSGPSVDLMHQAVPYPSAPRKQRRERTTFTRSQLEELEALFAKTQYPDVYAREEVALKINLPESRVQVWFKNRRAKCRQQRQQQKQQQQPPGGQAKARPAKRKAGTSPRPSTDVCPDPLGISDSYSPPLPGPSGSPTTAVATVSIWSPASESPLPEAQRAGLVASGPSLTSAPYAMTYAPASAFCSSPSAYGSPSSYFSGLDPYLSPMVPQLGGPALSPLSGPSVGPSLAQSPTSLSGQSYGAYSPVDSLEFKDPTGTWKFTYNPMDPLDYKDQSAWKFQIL
# How it was run: as §1
# [10] = biological target: ETV1 (Homo sapiens, UniProt P50549 1-477); details: protein: recombinant; tags: N-terminal GST; dsDNA, one strand shown
# Chain of ETV1 (P50549 whole entry): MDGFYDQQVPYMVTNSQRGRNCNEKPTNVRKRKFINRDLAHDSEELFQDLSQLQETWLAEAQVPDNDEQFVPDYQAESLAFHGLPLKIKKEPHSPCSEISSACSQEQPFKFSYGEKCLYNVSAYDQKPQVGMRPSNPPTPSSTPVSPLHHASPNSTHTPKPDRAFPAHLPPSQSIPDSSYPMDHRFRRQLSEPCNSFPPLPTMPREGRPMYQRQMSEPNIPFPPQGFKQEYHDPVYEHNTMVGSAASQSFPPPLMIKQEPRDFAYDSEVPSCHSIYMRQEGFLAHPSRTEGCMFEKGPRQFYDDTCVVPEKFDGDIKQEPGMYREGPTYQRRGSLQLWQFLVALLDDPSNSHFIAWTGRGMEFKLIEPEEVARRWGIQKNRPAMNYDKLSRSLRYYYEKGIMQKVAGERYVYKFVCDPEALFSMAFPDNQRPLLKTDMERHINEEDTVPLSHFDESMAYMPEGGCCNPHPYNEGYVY
# How it was run: as §1
# [11] = biological target: T6, ERF (Homo sapiens, UniProt P50548 1-548); details: protein: recombinant; tags: N-terminal GST; dsDNA, one strand shown
# T6 sequence: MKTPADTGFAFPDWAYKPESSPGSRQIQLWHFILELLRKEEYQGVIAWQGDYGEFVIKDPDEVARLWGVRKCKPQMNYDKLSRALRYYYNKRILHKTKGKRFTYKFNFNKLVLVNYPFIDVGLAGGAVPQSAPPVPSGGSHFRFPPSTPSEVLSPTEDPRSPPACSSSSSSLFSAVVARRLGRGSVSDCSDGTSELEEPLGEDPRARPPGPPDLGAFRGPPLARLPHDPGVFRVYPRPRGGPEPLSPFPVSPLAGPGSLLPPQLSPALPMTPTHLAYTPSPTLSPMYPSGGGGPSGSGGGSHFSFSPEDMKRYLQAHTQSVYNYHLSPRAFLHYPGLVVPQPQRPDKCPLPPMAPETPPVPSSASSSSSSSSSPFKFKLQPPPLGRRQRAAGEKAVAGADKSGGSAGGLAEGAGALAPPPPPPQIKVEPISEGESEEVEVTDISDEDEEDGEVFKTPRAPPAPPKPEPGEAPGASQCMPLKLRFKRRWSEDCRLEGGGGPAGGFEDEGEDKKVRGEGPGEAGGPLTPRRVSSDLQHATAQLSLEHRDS
# How it was run: as §1
# [12] = biological target: T7, ETV3L (Homo sapiens, UniProt Q6ZN32 1-361); details: protein: recombinant; tags: N-terminal GST; dsDNA, one strand shown
# T7 sequence: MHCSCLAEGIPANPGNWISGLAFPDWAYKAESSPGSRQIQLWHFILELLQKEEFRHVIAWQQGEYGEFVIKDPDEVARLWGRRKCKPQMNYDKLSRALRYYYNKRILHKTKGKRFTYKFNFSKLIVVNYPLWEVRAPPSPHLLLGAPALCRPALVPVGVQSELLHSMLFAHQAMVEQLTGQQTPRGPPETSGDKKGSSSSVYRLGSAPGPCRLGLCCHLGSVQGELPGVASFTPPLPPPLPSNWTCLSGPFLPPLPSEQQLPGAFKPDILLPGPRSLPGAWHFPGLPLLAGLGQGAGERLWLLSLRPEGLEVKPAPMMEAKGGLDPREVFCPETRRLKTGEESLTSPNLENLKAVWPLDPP
# How it was run: as §1
# [13] = biological target: T8, ETS2 (Homo sapiens, UniProt P15036 1-469); details: protein: recombinant; tags: N-terminal GST; dsDNA, one strand shown
# T8 sequence: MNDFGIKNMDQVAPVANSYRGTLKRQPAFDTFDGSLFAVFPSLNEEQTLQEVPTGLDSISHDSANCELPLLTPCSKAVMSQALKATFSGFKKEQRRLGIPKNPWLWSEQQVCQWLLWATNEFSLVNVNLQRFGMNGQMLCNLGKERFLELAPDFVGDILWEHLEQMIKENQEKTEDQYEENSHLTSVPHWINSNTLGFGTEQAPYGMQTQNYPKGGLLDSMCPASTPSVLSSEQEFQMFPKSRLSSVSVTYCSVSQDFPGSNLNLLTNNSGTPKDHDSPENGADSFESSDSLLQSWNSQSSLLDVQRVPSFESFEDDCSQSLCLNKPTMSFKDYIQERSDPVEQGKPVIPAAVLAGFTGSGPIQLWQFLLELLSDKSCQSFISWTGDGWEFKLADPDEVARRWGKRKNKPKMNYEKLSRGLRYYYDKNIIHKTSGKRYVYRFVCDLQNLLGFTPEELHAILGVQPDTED
# How it was run: as §1
# [14] = biological target: T9, SPDEF (Homo sapiens, UniProt O95238 1-335); details: protein: recombinant; tags: N-terminal GST; dsDNA, one strand shown
# T9 sequence: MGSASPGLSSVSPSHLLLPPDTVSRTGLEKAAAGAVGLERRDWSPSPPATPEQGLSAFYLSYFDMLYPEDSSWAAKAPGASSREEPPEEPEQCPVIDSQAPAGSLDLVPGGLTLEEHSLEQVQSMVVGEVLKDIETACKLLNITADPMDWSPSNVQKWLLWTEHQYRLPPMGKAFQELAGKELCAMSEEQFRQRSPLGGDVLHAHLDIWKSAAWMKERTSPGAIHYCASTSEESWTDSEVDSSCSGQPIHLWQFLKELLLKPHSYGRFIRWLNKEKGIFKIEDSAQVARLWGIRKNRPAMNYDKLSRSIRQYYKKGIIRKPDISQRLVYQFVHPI
# How it was run: as §1
# [15] = biological target: T10, ETV7 (Homo sapiens, UniProt Q9Y603 1-341); details: protein: recombinant; tags: N-terminal GST; dsDNA, one strand shown
# T10 sequence: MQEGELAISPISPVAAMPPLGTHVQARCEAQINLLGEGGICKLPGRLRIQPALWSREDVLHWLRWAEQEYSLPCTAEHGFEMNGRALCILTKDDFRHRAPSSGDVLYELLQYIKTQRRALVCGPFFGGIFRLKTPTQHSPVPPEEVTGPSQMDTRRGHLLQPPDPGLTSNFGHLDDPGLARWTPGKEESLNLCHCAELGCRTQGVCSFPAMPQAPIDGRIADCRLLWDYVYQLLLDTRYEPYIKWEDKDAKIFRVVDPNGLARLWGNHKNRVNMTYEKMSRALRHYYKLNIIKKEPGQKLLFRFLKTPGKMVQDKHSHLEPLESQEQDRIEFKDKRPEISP
# How it was run: as §1
# [16] = biological target: T11, ELF5 (Homo sapiens, UniProt Q9UKW6-2 1-255); details: protein: recombinant; tags: N-terminal GST; dsDNA, one strand shown
# T11 sequence: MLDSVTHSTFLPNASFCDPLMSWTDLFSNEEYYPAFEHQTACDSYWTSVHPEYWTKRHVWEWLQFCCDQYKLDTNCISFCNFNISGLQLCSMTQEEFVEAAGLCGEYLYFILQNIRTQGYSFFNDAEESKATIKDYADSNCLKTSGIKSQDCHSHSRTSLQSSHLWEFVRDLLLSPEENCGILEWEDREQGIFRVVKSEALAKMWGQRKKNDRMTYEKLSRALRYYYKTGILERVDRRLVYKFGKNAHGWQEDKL
# How it was run: as §1
# [17] = biological target: T12, ETV3 (Homo sapiens, UniProt P41162-2 1-143); details: protein: recombinant; tags: N-terminal GST; dsDNA, one strand shown
# T12 sequence: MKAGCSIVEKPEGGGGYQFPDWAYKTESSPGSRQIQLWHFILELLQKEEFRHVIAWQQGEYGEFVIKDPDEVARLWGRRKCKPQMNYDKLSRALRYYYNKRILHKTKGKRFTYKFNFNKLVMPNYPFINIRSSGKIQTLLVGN
# How it was run: as §1
# [18] = biological target: ETV6 (Homo sapiens, UniProt P41212 1-452); details: protein: recombinant; tags: N-terminal GST; dsDNA, one strand shown
# Chain of ETV6 (P41212 whole entry): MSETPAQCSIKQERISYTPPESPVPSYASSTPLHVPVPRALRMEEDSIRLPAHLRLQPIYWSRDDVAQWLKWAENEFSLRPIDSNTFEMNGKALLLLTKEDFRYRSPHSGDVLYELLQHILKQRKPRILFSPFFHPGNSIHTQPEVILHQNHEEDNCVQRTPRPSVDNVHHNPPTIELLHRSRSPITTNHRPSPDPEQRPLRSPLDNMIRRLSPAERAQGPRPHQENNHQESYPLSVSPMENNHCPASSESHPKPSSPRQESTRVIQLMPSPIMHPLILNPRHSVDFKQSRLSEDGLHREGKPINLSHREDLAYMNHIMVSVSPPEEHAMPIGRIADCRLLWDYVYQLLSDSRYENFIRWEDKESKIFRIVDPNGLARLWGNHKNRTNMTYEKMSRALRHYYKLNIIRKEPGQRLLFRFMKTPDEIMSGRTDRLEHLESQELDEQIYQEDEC
# How it was run: as §1
sequence,measurement,setting,value
TTTCGT,binding signal,[1],"1.35 fold enrichment (6-mer frequency, TF over GST control)"
same,binding signal,[2],"1.41 fold enrichment (6-mer frequency, TF over GST control)"
same,binding signal,[3],"1.48 fold enrichment (6-mer frequency, TF over GST control)"
same,binding signal,[4],"1.36 fold enrichment (6-mer frequency, TF over GST control)"
same,binding signal,[5],"1.34 fold enrichment (6-mer frequency, TF over GST control)"
same,binding signal,[6],"1.49 fold enrichment (6-mer frequency, TF over GST control)"
same,binding signal,[7],"1.32 fold enrichment (6-mer frequency, TF over GST control)"
same,binding signal,[8],"1.33 fold enrichment (6-mer frequency, TF over GST control)"
same,binding signal,[9],"1.43 fold enrichment (6-mer frequency, TF over GST control)"
same,binding signal,[10],"1.38 fold enrichment (6-mer frequency, TF over GST control)"
same,binding signal,[11],"1.21 fold enrichment (6-mer frequency, TF over GST control)"
same,binding signal,[12],"1.46 fold enrichment (6-mer frequency, TF over GST control)"
same,binding signal,[13],"1.37 fold enrichment (6-mer frequency, TF over GST control)"
same,binding signal,[14],"1.42 fold enrichment (6-mer frequency, TF over GST control)"
same,binding signal,[15],"1.34 fold enrichment (6-mer frequency, TF over GST control)"
same,binding signal,[16],"1.33 fold enrichment (6-mer frequency, TF over GST control)"
same,binding signal,[17],"1.4 fold enrichment (6-mer frequency, TF over GST control)"
same,binding signal,[18],"1.35 fold enrichment (6-mer frequency, TF over GST control)"

# From publication PMC7862700, “An all-to-all approach to the identification of sequence-specific readers for epigenetic DNA modifications on cytosine”
